# Screens from PubChem.
# hgDAF12 agonist: H. glycines DAF-12 receptor agonists, primary screen, cell-based, luminescence, HEK293, GAL4 fusion, UAS-luciferase | Nuclear hormone receptor DAF-12 (Heterodera glycines), GAL4 fusion | HEK293 GAL4-hgDAF12 UAS-luciferase reporter, agonist luminescence; normalized to butyrate control | activation, % at 6.8 µM | 370,000 compounds, 1.8% hits | AID 687014, 2013;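 active means activation above a cutoff set at the mean of all screened compounds plus 3 SD, cut at about 10% in these data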
# ssDAF-12 act: S. stercoralis DAF-12 nuclear receptor activators, primary screen, cell-based, luminescence, HEK293, GRIP1 co-expression, lit1-tk-luc | HEK293 ssDAF-12/GRIP1 lit1-tk-luc reporter; % of 3 µM dafachronic acid response | 370,000 compounds, 1% hits | activation, % at 6.8 µM;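 active means activation above the mean over all tested compounds plus 3 SD, cut at about 0.9% in these data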
# hcDAF12 agonist: H. contortus DAF-12 nuclear receptor activators, primary screen, cell-based, luminescence, HEK293, lit1-tk-luc reporter; HEK293 hcDAF-12 lit1-tk-luc reporter; 0% DMSO, 100% Δ7-dafachronic acid; activation, % at 6.8 µM; 370,000 compounds, 1.4% hits; AID 652067, 2013;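 active means activation above the mean of all tested compounds plus 3 SD, cut at about 5.5% in these data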
# DAX1 inh-1: DAX1 (NR0B1) inhibitors, primary screen, cell-based, HEK293, Gal4-DAX1, luciferase luminescence; Nuclear receptor subfamily 0 group B member 1 (Homo sapiens), P51843; HEK293 Gal4-DAX1 luciferase reporter; inhibition, % at 6.75 µM; 340,000 compounds, 0.99% hits; AID 504766, 2011;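 active means inhibition above the mean over all tested compounds plus 3 SD, cut at about 4.2% in these data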;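 further: inhibition shows as a rise in luminescence from relieved DAX1 repression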
# AHR act: AHR activators, primary screen, cell-based, luminescence, luciferase reporter, human. activation, % at 5 µM. AID 2796, 2010. 320,000 compounds, 2.5% hits. AHR-responsive luciferase reporter cells; in the data active means activation above about 47%
# Target sequence (P35869 whole entry, looked up): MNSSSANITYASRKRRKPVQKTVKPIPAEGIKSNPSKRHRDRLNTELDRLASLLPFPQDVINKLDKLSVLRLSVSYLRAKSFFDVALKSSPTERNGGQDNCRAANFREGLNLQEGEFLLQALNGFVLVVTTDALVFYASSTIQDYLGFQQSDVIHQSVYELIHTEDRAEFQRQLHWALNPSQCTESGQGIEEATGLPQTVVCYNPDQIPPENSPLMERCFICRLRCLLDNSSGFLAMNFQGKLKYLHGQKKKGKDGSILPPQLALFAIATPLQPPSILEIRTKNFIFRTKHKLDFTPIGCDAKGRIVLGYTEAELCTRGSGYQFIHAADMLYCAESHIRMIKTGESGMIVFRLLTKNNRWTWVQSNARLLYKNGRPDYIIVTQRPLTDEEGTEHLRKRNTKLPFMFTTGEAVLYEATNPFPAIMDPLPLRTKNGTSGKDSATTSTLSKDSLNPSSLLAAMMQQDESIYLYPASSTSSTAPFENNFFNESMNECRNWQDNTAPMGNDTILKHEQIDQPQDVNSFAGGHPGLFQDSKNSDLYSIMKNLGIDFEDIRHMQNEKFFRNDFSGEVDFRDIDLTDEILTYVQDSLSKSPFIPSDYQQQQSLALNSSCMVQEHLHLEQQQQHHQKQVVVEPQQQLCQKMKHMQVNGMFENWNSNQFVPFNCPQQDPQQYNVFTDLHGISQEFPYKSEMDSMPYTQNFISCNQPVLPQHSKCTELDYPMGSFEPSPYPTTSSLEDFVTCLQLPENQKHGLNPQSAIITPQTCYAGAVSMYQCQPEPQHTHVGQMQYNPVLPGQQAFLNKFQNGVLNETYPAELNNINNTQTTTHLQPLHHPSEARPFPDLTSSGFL
# DAX1 inh-2: DAX1 (NR0B1) inhibitors on StAR promoter, primary screen, cell-based, luminescence, SF-1 (NR5A1), full-length DAX-1; HEK293T StAR-luciferase reporter, SF-1/DAX-1 repression relief; inhibition, % at 6.8 µM; 370,000 compounds, 1.1% hits;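 active means inhibition above the mean over all tested compounds plus 3 SD, cut at about 3.6% in these data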;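 further: higher inhibition means more luminescence from relief of DAX-1 repression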
# LXRb hcDAF ctr: LXR agonists, Gal4 luciferase reporter, confirmation, counter-screen for hcDAF-12 agonist project, cell-based, luminescence, HEK293, H. contortus campaign; shares compounds with hcDAF12 agonist; HEK293 Gal4-LXR tk-luc reporter, 24 h; normalized: DMSO 0%, positive control 100%; activation, % at 6.8 µM; 3,400 tested, under 10 active;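 active means mean percent activation of the reporter above a cutoff set as the average over tested compounds plus their standard deviation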
# hcDAF12 ag: H. contortus DAF-12 receptor agonists, confirmation, cell-based, luminescence, HEK293, lit1-tk-luc, triplicate; shares compounds with hcDAF12 agonist; HEK293 hcDAF-12 lit1-tk-luc reporter; % of Δ7-dafachronic acid response; activation, % at 6.8 µM; 3,400 compounds, 61% hits; AID 743032, 2013;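 active means mean activation across triplicate tests above the threshold derived from the earlier primary screen, cut at about 5.5% in these data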
# hgDAF12 conf: H. glycines DAF-12 receptor agonists, confirmation, cell-based, luminescence, HEK293, GAL4-LBD fusion | HEK293 GAL4-hgDAF12 luciferase reporter, agonist mode; percent of butyrate response | 3,300 compounds, 80% hits | shares compounds with hgDAF12 agonist | AID 743050, 2013 | activation, % at 6.8 µM;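 active means mean activation over triplicate wells above the hit cutoff derived from the earlier primary screen, cut at about 11% in these data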
# LXRb DAF12 ctr: LXR agonists, Gal4 luciferase reporter, confirmation, counter-screen for hgDAF-12 agonist project, cell-based, luminescence, HEK293, H. glycines campaign | shares compounds with hgDAF12 agonist | 24 h | activation, % at 6.8 µM | 3,300 tested, under 10 active;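 active means mean activation of the triplicate above a set limit carried over from the primary screen, none filed active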
# A number is an active result; - = inactive; . = no result given. A selection: hits, their analogues and other compounds. The true share with any hit is near 5.7%.
SMILES,hgDAF12 agonist,ssDAF-12 act,hcDAF12 agonist,DAX1 inh-1,AHR act,DAX1 inh-2,LXRb hcDAF ctr,hcDAF12 ag,hgDAF12 conf,LXRb DAF12 ctr
COc1ccc(-c2cc(-c3ccccc3O)[nH]n2)cc1OC,15.7,-,7.9,-,-,3.6,-,-,16.2,-
CCCCc1nnc(NC(=O)C(=O)OCC)s1,-,-,-,-,-,-,.,.,.,.
CC(C)(CO)Nc1nc(Nc2ccccc2)nc(Nc2ccccc2)n1,-,-,-,-,-,-,.,.,.,.
C=CCOc1ccc2ccccc2c1CNn1cn[nH]c1=S,-,-,-,-,-,-,.,.,.,.
CCOC(=O)c1c(N)sc(C(=O)Nc2ccccc2)c1C,28.1,-,10.2,-,-,-,-,8.9,21.6,-
O=S1(=O)CC(N2CCC(c3ccccc3)CC2)CN1Cc1cn(Cc2ccc(C(F)(F)F)cc2)nn1 (stereo not drawn),-,-,-,.,.,-,.,.,.,.
O=C(Nc1ccc2ccccc2n1)c1ccc(Cl)cc1,15.0,-,10.1,-,-,-,-,7.0,19.2,-
O=C(Cc1ccccc1)N/N=C/C=C/c1ccccc1[N+](=O)[O-],-,-,-,.,-,-,.,.,.,.
Cc1noc(C(=O)Nc2ccc(C#N)cc2)c1Cl,-,-,-,-,.,-,.,.,.,.
O=C(Nc1nc2ccccc2[nH]1)c1cccc(F)c1,16.9,2.3,13.2,-,-,-,-,12.2,17.5,-
Cc1ccc(NC(=O)CCC(=O)N/N=C/c2cccs2)cc1,-,-,-,-,-,-,.,.,.,.
NC(=O)c1ccccc1NC(=O)c1ccc2ccccc2c1,22.6,3.1,11.3,-,-,-,-,9.2,22.5,-
CC1(C)CC(/C=C/c2ccccc2)=Nc2ccccc2N1,19.1,1.8,7.6,6.0,-,-,-,-,-,-
Cc1c(Cl)ccc2sc(NC(=O)C3CC3)nc12,-,-,-,-,-,-,.,.,.,.
CC(=O)Nc1ccccc1NC(=O)C/C(C)=N/NC(=O)Cc1cccc2ccccc12,-,-,-,-,-,-,.,.,.,.
CS(=O)(=O)c1ccc(-c2cccc(NC(=O)c3ccco3)c2)nn1,-,-,-,-,-,-,.,.,.,.
COc1ccc2c(c1)CC/C(=C/c1ccco1)C2=O,15.6,-,8.6,-,-,4.2,-,6.2,15.7,-
O=C(O)c1cccc(-c2nnn(Cc3ccccc3Cl)n2)c1,13.5,2.0,6.7,-,-,4.4,-,8.5,22.3,-
COc1cccc(/C=N/Nc2ccc([N+](=O)[O-])cc2)c1O,24.6,-,7.3,-,-,-,-,7.2,20.9,-
Cc1ccc(NC(=O)C2CCCN2C(=O)c2cccs2)cc1C (stereo not drawn),-,-,-,-,-,-,.,.,.,.
CC(C)NC(=O)c1cc(-c2ccc3c(c2)OCO3)on1,13.9,-,6.6,-,-,-,-,-,14.1,-
Clc1ccc(-c2nsc(N3CCOCC3)n2)c(Cl)c1,16.1,-,8.6,-,-,-,-,-,15.9,-
Cc1cccc(C)c1NC(=O)CN1CCc2ccccc2C1,-,-,-,-,-,-,.,.,.,.
O=C(Nc1ccc([N+](=O)[O-])cc1)Nn1cnnc1,-,-,-,-,-,-,.,.,.,.
Fc1ccccc1Nc1nc2ccccc2o1,16.2,-,8.2,-,-,-,-,9.0,19.1,-
SMILES,hgDAF12 agonist,ssDAF-12 act,hcDAF12 agonist,DAX1 inh-1,AHR act,DAX1 inh-2,LXRb hcDAF ctr,hcDAF12 ag,hgDAF12 conf,LXRb DAF12 ctr
Cn1c(=O)c(C(=O)Nc2ccccn2)c(O)c2ccccc21,16.6,3.0,13.8,-,-,3.9,-,18.4,24.5,-
O=C(Nc1ccc2ccccc2n1)c1ccccc1Cl,15.5,-,7.2,-,-,-,-,5.7,17.6,-
Cc1cc(C)c2c(N)c(-c3nc4ccccc4[nH]3)sc2n1,13.3,2.6,16.3,5.0,55.4,-,-,10.3,14.1,-
Nc1c(-c2cccs2)cnc2c(-c3ccc(F)cc3)cnn12,15.8,1.0,9.0,-,-,-,-,6.6,24.7,-
O=C(N/N=C/c1cccnc1)c1[nH]ncc1Br,13.4,-,6.8,-,-,-,-,-,-,-
NC(=O)c1c(NC(=O)c2ccco2)sc2c1CCC2,13.9,1.1,6.7,-,75.9,-,-,8.9,17.0,-
O=C(Nc1cccc(O)c1)c1c(O)c2ccccc2[nH]c1=O,13.3,3.9,13.7,5.0,-,-,-,15.1,23.9,-
Cc1ccc(C(=O)O/N=C(\N)c2cccc([N+](=O)[O-])c2)cc1,-,-,-,-,-,-,.,.,.,.
c1ccc2c(-c3csc(-c4ccncc4)n3)c[nH]c2c1,28.4,1.6,13.1,-,58.4,-,-,14.0,15.3,-
c1ccc(Nc2nc3ccccc3o2)cc1,14.2,0.9,8.1,-,-,-,-,8.3,21.4,-
O=C(Nc1nc2ccc(Cl)cc2s1)c1ccco1,16.0,-,7.4,-,-,-,-,6.6,17.0,-
Cc1ccc(N=C2NC(=O)/C(=C\c3ccco3)S2)cc1,-,-,-,-,-,-,.,.,.,.
O=C(O)c1cccc(COc2ccc3c(c2)CCC3)c1,13.9,2.8,10.1,-,-,3.6,-,11.9,23.0,-
